High-throughput results from PubChem.
Rows were chosen to be rich in hits. Some 19% of all compounds tested hit in one or more screens of this group.
TDP1 cell noCPT = qHTS for Inhibitors of human tyrosyl-DNA phosphodiesterase 1 (TDP1): qHTS in cells in absence of CPT; 15% of 420,000 active; AID 686978, 2013; Potency, µM (top dose mostly 46.2 µM), hits mostly inhibitors; DT40 Tdp1-/- hTDP1 cells, no CPT, ATP luminescence, 48 h; note: nearly all actives have a fitted effect of over 55% in size
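A cellular qHTS used chicken DT40 cells lacking endogenous Tdp1 but carrying stably transfected human TDP1. Compounds were applied without camptothecin, and cell growth kinetics were judged by ATP-dependent luminescence after ≥48 hr.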
RORgamma inh = ROR gamma (mouse) transcription inhibition | Drosophila S2 Gal4-RORgamma UAS-luciferase reporter, 20 h | 5.4% of 310,000 active | Potency, µM (titrated, usually from 53.6 µM), most hits filed as inhibitors | P51450 | AID 2551; note: nearly all actives have a fitted effect of over 60% in size
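Schneider cells (Drosophila), stable Gal4 DBD–ROR gamma + UAS-luc; 1 hr cmpd preincubation; Cu2+ induction 700 uM final; 20 hr ambient; luminescence.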
TDP1 block = inhibitors of human tyrosyl-DNA phosphodiesterase TDP1. Potency, µM (titrated, usually from 130 µM), most hits filed as inhibitors. Q9NUW8. recombinant TDP1, AlphaScreen DNA substrate cleavage. 0.28% of 350,000 active; note: nearly all actives have a fitted effect of over 40% in size
Target sequence (Q9NUW8 whole entry, looked up): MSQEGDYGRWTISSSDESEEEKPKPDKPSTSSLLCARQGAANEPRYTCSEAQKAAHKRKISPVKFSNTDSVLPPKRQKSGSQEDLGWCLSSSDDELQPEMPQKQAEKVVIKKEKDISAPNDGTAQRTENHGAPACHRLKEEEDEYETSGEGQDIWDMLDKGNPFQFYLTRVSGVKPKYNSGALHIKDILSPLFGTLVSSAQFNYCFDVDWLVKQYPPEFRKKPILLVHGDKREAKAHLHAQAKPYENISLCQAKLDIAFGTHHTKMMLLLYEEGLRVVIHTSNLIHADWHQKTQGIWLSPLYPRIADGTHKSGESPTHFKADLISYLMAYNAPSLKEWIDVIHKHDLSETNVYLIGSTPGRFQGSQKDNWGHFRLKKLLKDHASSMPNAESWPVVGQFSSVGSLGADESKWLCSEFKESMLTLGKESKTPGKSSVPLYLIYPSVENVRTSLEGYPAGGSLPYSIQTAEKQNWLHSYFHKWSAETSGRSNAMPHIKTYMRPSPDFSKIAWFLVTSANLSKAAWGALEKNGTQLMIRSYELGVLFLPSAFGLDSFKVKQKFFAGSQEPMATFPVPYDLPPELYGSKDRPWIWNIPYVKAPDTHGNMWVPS
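Compounds were preincubated with Tdp1 (1 nM final) for 15 min at room temperature before substrate (15 nM final) started a 5 min reaction; beads (10 ug/ml final) were then added for 10 min before AlphaScreen detection.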
DT40 TDP1 CPT = DT40-hTDP1 cell growth loss with CPT; AID 686979; Potency, µM (highest dose often 46.2 µM), usual class: inhibitors; chicken DT40 Tdp1-/-;hTDP1 cells + 20 nM CPT, ATP luminescence, 48 h; 12% of 420,000 active; note: nearly all actives have a fitted effect of over 55% in size
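Chicken DT40 Tdp1-/- cells stably complemented with human TDP1 were seeded at 400 cells/well in medium containing 20 nM camptothecin, exposed to pin-transferred compounds, and grown at 37 °C for at least 48 hr. Viability was read as ATP luminescence.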
Gal4-VP16 FLuc = counter-screen for ROR gamma inhibitors: Gal4-VP16 reporter; Drosophila S2 Gal4-VP16 UAS-luciferase, luminescence, 20 h; Potency, µM (top dose mostly 53.6 µM), usual class: inhibitors; 3.5% of 310,000 active; AID 2546;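 note: Gal4-VP16 expression switched on by copper sulfate through the metallothionein promoter; nearly all actives have a fitted effect of over 50% in size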
Of the large screens only hits and unclear results are named; the others gave an inactive call. Calls come from the whole dose curve; as a rule, active = well fitted curve in the direction sought with a large enough effect; inconclusive = small, poorly fitted or top-dose-only effect, or another doubt; inactive = no such curve, though single readings can be large; an effect the other way counts as inactive or inconclusive.

Cc1ccc(-c2nc3ccc(Br)cn3c2CC(C)(C)C)cc1	TDP1 cell noCPT 11.6µM, DT40 TDP1 CPT inconclusive (no result: RORgamma inh, TDP1 block, Gal4-VP16 FLuc)
C[C@@H]1CN(Cc2ccc3c(c2)CN(Cc2nc(-c4ccccc4)cs2)CCO3)C[C@H](C)O1	TDP1 cell noCPT 23µM (no result: RORgamma inh, TDP1 block, Gal4-VP16 FLuc)
CN1CCN(C(=O)Nc2ccccc2CC[N+](=O)[O-])CC1	none
N#Cc1nc(Nc2cccc3ccccc23)nc(NC2CCCC2)n1	none (no result: TDP1 cell noCPT, RORgamma inh, DT40 TDP1 CPT, Gal4-VP16 FLuc)
COc1ccc(CNc2nccs2)cc1OC	none (no result: TDP1 block)
NC(c1csc(NC(=O)Nc2cccc(Cl)c2)n1)C1CCCCC1 (configuration not stated)	TDP1 cell noCPT inconclusive, DT40 TDP1 CPT 18µM (no result: RORgamma inh, TDP1 block, Gal4-VP16 FLuc)
Cc1cccc(C)c1OCC(O)CN1CCC(CN2C(=O)c3cccc4cccc(c34)C2=O)CC1 (configuration not stated)	TDP1 cell noCPT 8.2µM, DT40 TDP1 CPT 12µM
CCC(C(=O)NC1CCCC1)N(C(=O)Cn1nnc(-c2ccc(OC)c(OC)c2)n1)c1cccc(O)c1 (configuration not stated)	none (no result: TDP1 block)
COc1ccc(-n2nnc(-c3nc(-c4ccccc4C)no3)c2N)cc1Cl	none (no result: RORgamma inh, Gal4-VP16 FLuc)
COc1ccccc1CNC(=O)Cc1c(C)c2cc3c(C)coc3c(C)c2oc1=O	TDP1 cell noCPT 11.6µM, DT40 TDP1 CPT 16.4µM (no result: RORgamma inh, Gal4-VP16 FLuc)
COc1c(-c2ccc(O)cc2)oc2cc(O)cc(O)c2c1=O	TDP1 cell noCPT inconclusive, DT40 TDP1 CPT inconclusive (no result: TDP1 block)
Cc1cc(SCC(=O)Nc2cccnc2Cl)nc2ccccc12	none
COc1cc(CN2CCN(C(c3ccccc3)c3ccccc3)CC2)cc(OC)c1OC	TDP1 cell noCPT 3.26µM, DT40 TDP1 CPT 8.2µM (no result: TDP1 block)
COc1ccc(CN(C)C(=O)C2CSC3(C)CCC(=O)N23)c(OC)c1 (configuration not stated)	TDP1 cell noCPT 15µM, DT40 TDP1 CPT 12µM (no result: RORgamma inh, TDP1 block, Gal4-VP16 FLuc)
Cc1ccc(N2CCN(S(=O)(=O)c3ccc(F)c(C)c3)CC2)c(C)c1	TDP1 cell noCPT inconclusive, DT40 TDP1 CPT inconclusive
COc1ccccc1NC(=O)Cn1c(=O)n(-c2ccccc2Cl)c(=O)c2sc3ccccc3c21	TDP1 cell noCPT 10µM, DT40 TDP1 CPT inconclusive (no result: RORgamma inh, Gal4-VP16 FLuc)
Fc1cccc2sc(Nc3nc4cc5c(cc4s3)OCO5)nc12	TDP1 cell noCPT inconclusive, RORgamma inh 6.3µM, DT40 TDP1 CPT 21µM, Gal4-VP16 FLuc 7.1µM
O=[N+]([O-])/C(C(Cl)=C(Cl)Cl)=C(\Sc1ccccc1)N1CCCCC1	TDP1 cell noCPT 23µM, DT40 TDP1 CPT 18µM
O=C(Nc1nccs1)c1ccc2ccccc2c1	RORgamma inh 7.9µM, Gal4-VP16 FLuc 6.3µM (no result: TDP1 block)
COc1ccc(CNC(=O)c2ccc(NC(=O)N3CCCCc4ccccc43)cc2)cc1	TDP1 cell noCPT 18µM, DT40 TDP1 CPT inconclusive (no result: RORgamma inh, Gal4-VP16 FLuc)
CC(C(=O)Nc1cccc([N+](=O)[O-])c1)N(c1ccccc1)S(C)(=O)=O (configuration not stated)	none
CCOC(=O)C1=C(c2ccccc2)NC(=O)NC1c1ccsc1 (configuration not stated)	none (no result: TDP1 block)
Cc1noc(C)c1COc1ccc(C(=O)OCC(=O)NCc2ccccc2Cl)cc1	TDP1 cell noCPT 29µM, DT40 TDP1 CPT inconclusive
CN(Cc1ccccc1F)c1nc(-c2cccnc2)nc2ccccc12	TDP1 cell noCPT inconclusive, DT40 TDP1 CPT 21µM
COc1ccc(C)cc1-n1nnnc1SCc1nc2ccccc2s1	TDP1 cell noCPT inconclusive, DT40 TDP1 CPT inconclusive
CCN1CCN(c2nc3ccccc3nc2C(C#N)C(=O)OCc2ccccc2)CC1 (configuration not stated)	TDP1 cell noCPT inconclusive, DT40 TDP1 CPT 23.1µM
CNNC(=O)C(C)NC(=O)c1ccc(Br)cc1 (configuration not stated)	none
COc1cc2c3c(c1OC)C1(C=CC(=NO)C=C1)CC3N(C(C)=O)CC2 (configuration not stated)	none
Cc1ccc2nc(SCc3nnc(-c4cccs4)o3)[nH]c2c1	TDP1 cell noCPT 12µM, DT40 TDP1 CPT inconclusive
COC(=O)c1sccc1NC(=O)c1cc(-c2ccc(C)cc2)nc2ccccc12	DT40 TDP1 CPT inconclusive
Cc1ccccc1Cn1c(C)nc2ccccc21	TDP1 cell noCPT 5.8µM, RORgamma inh inconclusive, DT40 TDP1 CPT inconclusive, Gal4-VP16 FLuc 3.5µM (no result: TDP1 block)
COc1ccc(CN2CCC(n3nccc3NC(=O)c3ccc4c(c3)OCO4)CC2)cc1C	none
CC(=O)Nc1ccc(NC(=O)c2cccc3c2-c2ccccc2C3=O)cc1	TDP1 cell noCPT 18µM, RORgamma inh inconclusive, DT40 TDP1 CPT 21µM
Cc1ccc(Cc2cnc(NC(=O)C3CCCO3)s2)cc1 (configuration not stated)	RORgamma inh inconclusive
Cc1ccc2ncnc(-c3ccccc3)c2c1	TDP1 cell noCPT inconclusive (no result: TDP1 block)
CCCCC(=O)Nc1nnc(C2=COCCO2)o1	RORgamma inh 13µM
O=C(CN1CCN(C(=O)C2CCCO2)CC1)Nc1cc(Cl)ccc1Cl (configuration not stated)	DT40 TDP1 CPT inconclusive
CC(C)(C)Cc1c(-c2ccccc2)nc2ccc(Br)cn12	TDP1 cell noCPT 23.1µM, DT40 TDP1 CPT inconclusive (no result: RORgamma inh, TDP1 block, Gal4-VP16 FLuc)
CSC1=N/C(=C\c2cccc(Cl)c2)C(=O)N1N(C)C	TDP1 cell noCPT 20.6µM, DT40 TDP1 CPT inconclusive
O=[N+]([O-])c1ccc2c(c1)CNc1ccccc1O2	none
O=C(CSc1ccc(-c2ccccc2)nn1)N1CCCCC1	Gal4-VP16 FLuc inconclusive
O=C1c2ccccc2C(=O)N1CCCC(=O)N1CCCc2ccccc21	TDP1 cell noCPT inconclusive
CC(=O)Nc1sc2c(c1CN1CCN(c3ccc(F)cc3)CC1)CCCC2	TDP1 cell noCPT 14.6µM, DT40 TDP1 CPT inconclusive
